Assay [1] concerns PRMT1 (protein arginine N-methyltransferase 1). The experiment in a line: small molecules binding arginine methyltransferase PRMT1 – biochemical, small-molecule microarray, 635 nm fluorescence, primary screen (AID 1088).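 Also: binding of Prmt1 protein to compounds spotted on small-molecule microarray slides.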 As to conditions: higher = more signal.
Assay [2] can be described thus: growth effects on S. cerevisiae YJM789 – YJM789 clinical isolate, OD600, 24 h, basal, primary screen (AID 1089).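 Also: growth of clinical yeast isolate S. cerevisiae YJM 789 seeded 1000 cells per well; test concentration not given here.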 As to conditions: higher = more signal, called active from +8 up or from −8 down.
Assay [3] can be described thus: S. pombe growth modifiers, basal conditions – strain 972, OD600, 24 h, no modulator, primary screen (AID 1090).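 Also: basal condition with compound alone and no growth modifier present; test concentration not given here.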 As to conditions: S. pombe 972 growth, higher = more signal, called active from +8 up or from −8 down.
Assay [4] can be described thus: budding yeast growth modifiers under rapamycin – strain BY4716, OD600, 96 h, primary screen (AID 1091). Also: test concentration not given here. As to conditions: S. cerevisiae BY4716 + rapamycin, higher = more signal, called active from +8 up or from −8 down.
Assay [5] concerns the target Torsin-1A-interacting protein 2 (Homo sapiens) (UniProt Q8NFQ8). The assay can be described thus: small molecules binding lysate-expressed LULL1 – cell lysate, human LULL1 lysate, 635/667 nm fluorescence, primary screen (AID 1092).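 Also: probe is lysate of COS7 cells overexpressing human LULL1; score merges per-feature 667 nm fluorescence with signal-to-noise.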 As to conditions: small-molecule microarray, hLULL1 lysate binding, 635 nm fluorescence; higher = more signal.
Assay [6] in a line: optical density change of DRC41 E. coli – strain DRC41, OD650, 24 h, E. coli filamentation project, primary screen (AID 1093).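 Also: MC1000 strain lacking acrAB efflux and sulA so SOS filamentation is blocked; test concentration not given here.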 As to conditions: E. coli DRC41 growth, higher = more signal, called active from +8 up or from −8 down.
Assay [7] is described as follows: probe aLefty2 binding to arrayed compounds – biochemical, biotinylated probe, 635/667 nm fluorescence, primary screen (AID 1094).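 Also: score merges spot fluorescence near 667 nm with spot signal-to-noise ratio.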 The conditions noted are these: small-molecule microarray, higher = more signal.
For assay [8], the system named is Noggin (protein binding on small-molecule microarray). The experiment in a line: small molecules binding Noggin protein – biochemical, 635/667 nm fluorescence, primary screen (AID 1095).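 Also: score merges 667 nm feature fluorescence with signal to noise over triplicate slides.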 The conditions noted are these: 635 nm fluorescence, higher = more signal.
For assay [9], the target named is Neurogenic locus notch homolog protein 3 (Homo sapiens) (UniProt Q9UM47). The assay can be described thus: small molecules binding NOTCH3 protein – biochemical, 635/667 nm fluorescence, primary screen (AID 1096). As to conditions: small-molecule microarray, 635 nm fluorescence, higher = more signal.
Assay [10] is described as follows: probe aEGFR binding to arrayed compounds – biochemical, biotinylated probe, 635/667 nm fluorescence, primary screen (AID 1097).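 Also: probe is a biotinylated anti-EGFR antibody binding compounds printed on slides; score combines fluorescence near 667 nm and signal to noise of each spot.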 As to conditions: small-molecule microarray, higher = more signal.
Assay [11] relates to Plasmodium falciparum Sir2 (PF13_0152, Sir2A). The assay can be described thus: Plasmodium falciparum Sir2A binding compounds – biochemical, small-molecule microarray, 635 nm fluorescence, primary screen (AID 1098).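 Also: score merges spot fluorescence intensity with its signal-to-noise ratio.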 The conditions noted are these: fluorescence 635 nm, higher = more signal.
Assay [12] is described as follows: probe aDKK1 binding to arrayed compounds – biochemical, biotinylated probe, 635/667 nm fluorescence, primary screen (AID 1099).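 Also: score merges 667nm spot fluorescence with signal to noise across triplicate slides; reference of the scale not given here.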 As to conditions: small-molecule microarray, higher = more signal.
The nature of assay [13]: probe aCHRDL2 binding to arrayed compounds – biochemical, biotinylated probe, 635/667 nm fluorescence, primary screen (AID 1100). As to conditions: small-molecule microarray, higher = more signal.
The nature of assay [14]: change in splice reporter luminescence, either direction, cell-based, HEK293, spliceosome inhibition project, primary screen (AID 1101).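 Also: HEK293 cells carrying a splicing-competent luciferase reporter gene; test concentration not given here.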 The conditions noted are these: HEK293 splicing luciferase reporter, 24 h, higher = more signal, called active from +8 up or from −8 down.
For assay [15], the target named is Fibroblast growth factor 10 (Homo sapiens) (UniProt O15520). The experiment in a line: compounds binding fibroblast growth factor 10 – biochemical, small-molecule microarray, 635 nm fluorescence, primary screen (AID 1102). As to conditions: FGF10 binding, fluorescence 635 nm, higher = more signal.
The subject of assay [16] is glycogen synthase kinase-3 (GSK3A per assay name; protocol says GSK3B). The assay can be described thus: compounds binding glycogen synthase kinase-3 – biochemical, small-molecule microarray, 635 nm fluorescence, GSK3A, primary screen (AID 1103). Also: the record names both GSK3A and GSK3B. As to conditions: fluorescence 635 nm, higher = more signal.
For assay [17], the target named is Epidermal growth factor receptor (Homo sapiens) (UniProt P00533). The experiment in a line: compounds binding epidermal growth factor receptor – biochemical, small-molecule microarray, 635 nm fluorescence, primary screen (AID 1104).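 Also: score merges 667 nm emission intensity with spot signal to noise over triplicate slides.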 The conditions noted are these: EGFR binding, higher = more signal.
For assay [18], the target named is Follistatin-related protein 3 (Homo sapiens) (UniProt O95633). The assay can be described thus: compounds binding follistatin-related protein 3 – biochemical, small-molecule microarray, 635 nm fluorescence, primary screen (AID 1105).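 Also: score merges emission near 667 nm and signal to noise per printed spot across three slides.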 The conditions noted are these: FSTL3 binding, higher = more signal.
Assay [19] deals with Dickkopf-related protein 1 (Homo sapiens) (UniProt O94907). The assay can be described thus: small molecules binding DKK1 protein – biochemical, small-molecule microarray, 635 nm fluorescence scan, primary screen (AID 1106).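 Also: score merges emission near 667 nm with signal to noise over three replicate slides.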 The conditions noted are these: higher = more signal.
Assay [20] deals with Inhibin beta A chain (activin A). The experiment in a line: small molecules binding activin A – biochemical, small-molecule microarray, 635 nm fluorescence scan, primary screen (AID 1107).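 Also: mouse activin A protein probed at 4.33 µg/mL on printed slides; score merges bound-protein fluorescence near 667 nm with spot signal-to-noise.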 As to conditions: INHBA, higher = more signal.

Activity calls are given as the source filed them.

Torsin-1A-interacting protein 2 (Homo sapiens), sequence (Q8NFQ8 whole entry, looked up): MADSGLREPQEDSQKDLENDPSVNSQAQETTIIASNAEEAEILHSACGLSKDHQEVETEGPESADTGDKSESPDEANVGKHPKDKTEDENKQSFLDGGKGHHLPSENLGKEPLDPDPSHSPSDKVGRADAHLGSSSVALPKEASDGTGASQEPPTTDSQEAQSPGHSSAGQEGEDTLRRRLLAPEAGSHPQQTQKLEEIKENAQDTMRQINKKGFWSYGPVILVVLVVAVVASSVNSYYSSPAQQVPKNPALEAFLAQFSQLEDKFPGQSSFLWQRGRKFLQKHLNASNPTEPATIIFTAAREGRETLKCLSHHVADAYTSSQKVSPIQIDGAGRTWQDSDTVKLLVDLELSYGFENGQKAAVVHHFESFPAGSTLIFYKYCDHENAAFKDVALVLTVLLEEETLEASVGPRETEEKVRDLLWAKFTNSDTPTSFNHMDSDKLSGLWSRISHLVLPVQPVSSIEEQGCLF
Follistatin-related protein 3 (Homo sapiens), sequence (O95633 whole entry, looked up): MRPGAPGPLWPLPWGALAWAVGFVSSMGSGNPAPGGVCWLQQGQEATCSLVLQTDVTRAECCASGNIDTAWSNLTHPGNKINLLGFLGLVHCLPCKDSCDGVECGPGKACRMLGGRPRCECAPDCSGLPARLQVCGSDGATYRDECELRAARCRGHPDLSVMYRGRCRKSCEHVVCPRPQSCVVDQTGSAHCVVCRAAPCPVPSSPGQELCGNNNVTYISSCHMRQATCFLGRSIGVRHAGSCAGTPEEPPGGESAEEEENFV
Neurogenic locus notch homolog protein 3 (Homo sapiens), sequence (Q9UM47 whole entry, looked up): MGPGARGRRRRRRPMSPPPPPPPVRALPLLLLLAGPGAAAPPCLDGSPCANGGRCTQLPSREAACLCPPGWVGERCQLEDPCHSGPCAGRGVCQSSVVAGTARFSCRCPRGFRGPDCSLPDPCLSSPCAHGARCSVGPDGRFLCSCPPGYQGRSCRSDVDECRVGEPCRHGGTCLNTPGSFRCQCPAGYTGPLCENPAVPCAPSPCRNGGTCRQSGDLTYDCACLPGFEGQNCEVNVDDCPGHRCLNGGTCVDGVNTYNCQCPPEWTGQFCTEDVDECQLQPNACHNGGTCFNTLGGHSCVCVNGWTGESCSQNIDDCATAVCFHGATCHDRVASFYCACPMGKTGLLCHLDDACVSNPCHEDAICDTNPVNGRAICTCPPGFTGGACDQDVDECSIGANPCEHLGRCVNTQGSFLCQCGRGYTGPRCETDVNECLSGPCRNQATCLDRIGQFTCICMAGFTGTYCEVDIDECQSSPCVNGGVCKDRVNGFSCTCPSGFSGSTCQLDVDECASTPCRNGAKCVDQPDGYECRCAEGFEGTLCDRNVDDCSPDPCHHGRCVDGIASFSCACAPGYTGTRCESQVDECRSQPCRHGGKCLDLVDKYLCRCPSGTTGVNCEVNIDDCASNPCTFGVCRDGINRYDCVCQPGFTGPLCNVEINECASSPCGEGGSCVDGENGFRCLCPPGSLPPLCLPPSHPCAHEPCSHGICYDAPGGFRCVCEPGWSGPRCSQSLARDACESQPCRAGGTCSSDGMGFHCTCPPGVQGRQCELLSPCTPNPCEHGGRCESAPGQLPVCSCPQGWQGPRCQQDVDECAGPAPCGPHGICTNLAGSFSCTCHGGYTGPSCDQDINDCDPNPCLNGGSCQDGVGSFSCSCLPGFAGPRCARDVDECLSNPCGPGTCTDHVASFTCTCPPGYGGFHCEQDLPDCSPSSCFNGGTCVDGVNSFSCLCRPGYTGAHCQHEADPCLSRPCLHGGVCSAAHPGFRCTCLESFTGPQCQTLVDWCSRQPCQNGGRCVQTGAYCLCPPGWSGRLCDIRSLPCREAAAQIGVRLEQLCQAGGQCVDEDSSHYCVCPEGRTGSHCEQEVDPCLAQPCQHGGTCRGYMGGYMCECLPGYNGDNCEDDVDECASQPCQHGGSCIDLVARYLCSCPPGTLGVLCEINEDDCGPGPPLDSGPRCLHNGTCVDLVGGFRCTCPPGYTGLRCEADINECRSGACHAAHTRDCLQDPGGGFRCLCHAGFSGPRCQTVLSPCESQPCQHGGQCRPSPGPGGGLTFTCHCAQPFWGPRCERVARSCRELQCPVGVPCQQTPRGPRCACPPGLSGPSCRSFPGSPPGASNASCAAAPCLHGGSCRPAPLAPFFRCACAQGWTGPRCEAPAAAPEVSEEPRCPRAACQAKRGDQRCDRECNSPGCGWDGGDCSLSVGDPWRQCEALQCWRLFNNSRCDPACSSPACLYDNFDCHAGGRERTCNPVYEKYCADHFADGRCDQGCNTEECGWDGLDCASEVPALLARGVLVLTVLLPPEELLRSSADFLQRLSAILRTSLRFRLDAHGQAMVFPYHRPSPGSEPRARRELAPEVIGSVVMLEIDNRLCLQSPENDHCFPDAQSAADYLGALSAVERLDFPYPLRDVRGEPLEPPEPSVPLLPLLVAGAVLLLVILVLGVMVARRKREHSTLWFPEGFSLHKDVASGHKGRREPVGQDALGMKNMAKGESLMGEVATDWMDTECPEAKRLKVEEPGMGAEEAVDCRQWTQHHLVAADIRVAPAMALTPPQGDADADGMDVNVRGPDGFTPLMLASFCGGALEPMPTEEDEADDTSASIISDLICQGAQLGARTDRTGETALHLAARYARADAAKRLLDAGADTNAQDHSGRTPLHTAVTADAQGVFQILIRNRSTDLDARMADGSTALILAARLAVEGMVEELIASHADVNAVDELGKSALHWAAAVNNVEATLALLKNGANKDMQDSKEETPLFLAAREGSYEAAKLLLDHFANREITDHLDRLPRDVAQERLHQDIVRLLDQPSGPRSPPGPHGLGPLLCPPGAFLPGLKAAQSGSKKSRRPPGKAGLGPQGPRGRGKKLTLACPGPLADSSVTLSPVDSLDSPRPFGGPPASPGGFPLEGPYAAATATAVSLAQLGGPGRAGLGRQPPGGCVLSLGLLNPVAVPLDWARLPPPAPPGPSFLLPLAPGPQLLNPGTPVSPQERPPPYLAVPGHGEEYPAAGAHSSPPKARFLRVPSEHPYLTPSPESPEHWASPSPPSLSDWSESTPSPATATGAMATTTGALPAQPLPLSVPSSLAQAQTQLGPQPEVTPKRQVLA
Fibroblast growth factor 10 (Homo sapiens), sequence (O15520 whole entry, looked up): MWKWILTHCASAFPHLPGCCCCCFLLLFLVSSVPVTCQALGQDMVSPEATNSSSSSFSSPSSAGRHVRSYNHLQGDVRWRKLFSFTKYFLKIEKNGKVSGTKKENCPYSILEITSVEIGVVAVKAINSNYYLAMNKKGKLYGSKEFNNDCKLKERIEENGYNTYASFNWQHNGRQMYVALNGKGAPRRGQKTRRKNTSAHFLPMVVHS
Dickkopf-related protein 1 (Homo sapiens), sequence (O94907 whole entry, looked up): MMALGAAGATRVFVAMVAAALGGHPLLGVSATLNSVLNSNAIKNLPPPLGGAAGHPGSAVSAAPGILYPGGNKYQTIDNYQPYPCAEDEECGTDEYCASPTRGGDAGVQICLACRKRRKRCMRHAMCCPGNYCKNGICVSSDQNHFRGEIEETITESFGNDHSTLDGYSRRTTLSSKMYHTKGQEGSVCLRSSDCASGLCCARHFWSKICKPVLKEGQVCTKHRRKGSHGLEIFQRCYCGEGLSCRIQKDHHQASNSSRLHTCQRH
Epidermal growth factor receptor (Homo sapiens), sequence (P00533 whole entry, looked up): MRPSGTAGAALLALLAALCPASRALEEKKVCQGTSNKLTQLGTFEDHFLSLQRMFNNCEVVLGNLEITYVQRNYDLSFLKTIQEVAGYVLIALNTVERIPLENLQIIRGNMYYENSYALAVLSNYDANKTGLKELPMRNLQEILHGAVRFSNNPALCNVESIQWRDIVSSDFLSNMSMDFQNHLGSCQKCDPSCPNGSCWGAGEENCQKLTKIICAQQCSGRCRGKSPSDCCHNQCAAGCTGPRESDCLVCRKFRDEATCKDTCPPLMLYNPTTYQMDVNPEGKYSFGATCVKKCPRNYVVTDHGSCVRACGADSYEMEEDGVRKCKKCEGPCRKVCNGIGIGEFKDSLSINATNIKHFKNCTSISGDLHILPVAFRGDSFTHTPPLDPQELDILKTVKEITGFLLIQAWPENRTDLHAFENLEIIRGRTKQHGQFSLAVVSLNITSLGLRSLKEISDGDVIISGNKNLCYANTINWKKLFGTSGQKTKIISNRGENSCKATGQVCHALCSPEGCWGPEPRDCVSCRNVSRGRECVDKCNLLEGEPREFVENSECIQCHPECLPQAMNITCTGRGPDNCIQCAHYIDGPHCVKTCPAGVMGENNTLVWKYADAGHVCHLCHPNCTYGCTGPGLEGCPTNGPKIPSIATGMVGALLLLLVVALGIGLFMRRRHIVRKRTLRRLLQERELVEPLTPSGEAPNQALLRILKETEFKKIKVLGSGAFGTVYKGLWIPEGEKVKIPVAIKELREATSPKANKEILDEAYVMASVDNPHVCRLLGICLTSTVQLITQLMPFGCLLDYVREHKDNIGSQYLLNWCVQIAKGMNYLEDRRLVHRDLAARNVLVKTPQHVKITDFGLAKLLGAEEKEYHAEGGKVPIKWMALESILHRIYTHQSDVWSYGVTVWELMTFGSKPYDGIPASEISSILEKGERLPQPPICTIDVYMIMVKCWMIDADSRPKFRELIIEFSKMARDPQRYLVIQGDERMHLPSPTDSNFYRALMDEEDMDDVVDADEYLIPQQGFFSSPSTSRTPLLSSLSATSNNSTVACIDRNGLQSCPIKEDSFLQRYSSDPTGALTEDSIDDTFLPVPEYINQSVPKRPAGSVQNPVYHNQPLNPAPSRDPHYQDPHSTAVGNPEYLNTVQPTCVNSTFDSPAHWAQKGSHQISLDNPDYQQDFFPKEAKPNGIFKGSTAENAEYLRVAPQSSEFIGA

With `CN1C(=O)C2C=CC(C(O)C3CC=CCC3)N(Nc3ccccc3)C2C1=O` (stereo not given), the composite z-score in assay [1] was found to be 1.47; in [5], 3.32; in [7] it was 0.344; in assay [8], 0.584; in assay [9] it was 1.06; in [10] it was 0.112. Further, the composite z-score in assay [11] came out at 1.09; in assay [12], 0.642; in assay [13], 0.533; in assay [15], 0.989; in assay [16], 0.879; in assay [17], 1.07. The composite z-score worked out at 1.45 in assay [18], 1.06 in assay [19] and 1.3 in [20]. The z-score is 0.373 (inactive) in assay [2]; 0.772 (inactive) in assay [3]; 0.726 (inactive) in assay [4]; -0.623 (inactive) in assay [6]; 1.2 (inactive) in assay [14].
For `CO[C@@H]1COC(=O)[C@H](COCc2ccccc2)NC(=O)CC=C[C@@H](C)[C@H](OC)COC(=O)[C@H](COCc2ccccc2)NC(=O)CC=C[C@H]1C`, the composite z-score in [1] is 0.0472; in assay [5] it was -0.0267; in assay [7] it was -0.226; in assay [8] it was 0.63; in [9], -0.511; in assay [10], -0.0605. For the same molecule, the composite z-score in assay [11] was -0.23; in assay [12], -0.466; in [13], -0.942; in [15], 0.168; in assay [16], 0.376; in assay [17], 0.48. For the same molecule, the composite z-score is 0.424 in [18], 0.96 in assay [19] and 1.51 in [20]. Further, the z-score in assay [2] was 0.982 (inactive); in [3], -0.371 (inactive); in assay [4], 0.921 (inactive); in assay [6], -0.405 (inactive); in assay [14] it was -0.923 (inactive).
With `O=C1c2ccccc2[C@](Cc2ccccc2I)(C(=O)NCc2ccccc2)[C@H](c2ccc(CO)cc2)N1Cc1ccccc1C(F)(F)F`, the composite z-score in [1] was 1.27; in [5] it was 2.44; in assay [7] it was -0.0345; in [8] it was -1.05; in assay [9], -0.785; in [10], -0.179. Further, the composite z-score in [11] was 0.74; in assay [12] it was 0.606; in [13], 1.11; in assay [15], -0.881; in [16], -1.42; in assay [17], -1.39. The results for the composite z-score in assay [18], in assay [19] and in assay [20] were -1.27, -2.07 and 0.623, respectively. In addition, the z-score in assay [2] is 0.417 (inactive); in [3] it was -1.05 (inactive); in assay [4], 0.304 (inactive); in assay [6] it was 1.03 (inactive); in assay [14] it was -0.984 (inactive).
For the molecule `C=C(CCCC)C(=O)CC[C@@H](OC(=O)c1cccnc1)c1cccc(OCCO)c1`, the composite z-score in assay [1] was 1.12; in [5], 0.136; in assay [7] it was -0.186; in [8], 0.491; in assay [9] it was 0.145; in assay [10], -0.145. Moreover, the composite z-score in [11] was 1.48; in [12] it was -0.246; in assay [13] it was 0.238; in assay [15], 0.72; in [16] it was 0.13; in assay [17] it was -0.237. Besides, the composite z-score in assay [18] was -0.242; in assay [19], 0.265; in assay [20] it was 1.2. For the same molecule, the z-score in assay [2] was -0.323 (inactive); in assay [3], -2.6 (inactive); in assay [4], -0.2 (inactive); in [6], 0.493 (inactive); in assay [14] it was 3.57 (inactive).
As to `CC(C)[Si]1(C(C)C)O[C@@H](c2ccccc2)c2cc(C3CC3)nc(-c3ccc(Oc4ccccc4)cc3)c21`, the composite z-score was -0.63 in [1]; 0.369 in [5]; -0.142 in assay [7]; -0.101 in assay [8]; -1.22 in [9]; -0.169 in [10]. The composite z-score is -1.25 in assay [11]; -0.105 in [12]; -0.037 in assay [13]; -0.318 in assay [15]; -0.343 in assay [16]; -0.0891 in assay [17]. Moreover, the composite z-score in assay [18] was -0.489; in assay [19], -0.159; in [20] it was 0.513. The z-score is 0.995 (inactive) in assay [2]; -0.808 (inactive) in assay [3]; 1.21 (inactive) in assay [4]; 1.94 (inactive) in assay [6]; -0.961 (inactive) in assay [14].

These data come from PubChem BioAssay.
